Test results as given in PubChem BioAssay.
Calls of active or inactive are those of the source. Unless noted, no stated cut-off is given here; in the data, active means inhibition above about 80%; inactive means the rest.

How the values were obtained:
[1] = P. berghei load reduction in hepatocytes – cell-based, HepG2, luciferase luminescence, HepG2 viability, primary screen (AID 624349; in the data active means parasite load remaining mostly below about 12%, no sharp cut-off; inactive means mostly above about 10%;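 further: 100% = mean of DMSO negative control wells on the same plate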); settings: P. berghei liver stage in HepG2, luciferase luminescence, concentration not given here; parasite load remaining: stronger effect = lower value; viability: measured here: HepG2 viability without parasites
[2] = galactose survival enhancers in mitochondrial complex I cybrids – cell-based, galactose medium, ATP luminescence, primary screen (AID 1645843;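 active means z-score of at least 1.8 in each of two replicates, scored against plate mean and spread of sample wells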;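 further: positive z means more ATP and so rescue of galactose-driven cybrid death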); settings: complex I mutant cybrid cells, 72 h, stronger effect = higher value
[3] = blockers of cellular phospholipid synthesis – cell-based, LOPAC library, screen 4, primary screen (AID 1347384; call rule not given here); settings: animal cells, phospholipid biosynthesis inhibition screen; at 10 µM
[4] = growth inhibition, single agents and combos, LFS_MB_1R, cell-based, cisplatin or BGB combos, synergistic combos for chromothripsis tumors (AID 1671452); settings: LFS_MB_1R medulloblastoma cells, stronger effect = higher value;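 further: cells exposed for 96 hours before readout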
[5] = growth inhibition, single agents and combos, CRL2098, cell-based, BGB or cisplatin IC20 combos, synergistic combos for chromothripsis tumors (AID 1671454); settings: CRL2098 osteosarcoma cells, drug combinations, stronger effect = higher value;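 further: cells exposed for 96 h before readout; 0% = vehicle DMSO and 100% = killing by high DMSO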
[6] = growth inhibition, single agents and combos, HD-MB03, cell-based, BGB or cisplatin IC20 combos, synergistic combos for chromothripsis tumors (AID 1671455; in the data active means inhibition above about 83%;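 further: 0% = vehicle DMSO and 100% = high DMSO as cytotoxic control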); settings: HD-MB03 medulloblastoma cells, stronger effect = higher value
[7] = growth inhibition, single agents and combos, UWB1.289, cell-based, BGB or cisplatin combos, synergistic combos for chromothripsis tumors (AID 1671456); settings: UWB1.289 ovarian carcinoma cells, stronger effect = higher value;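 further: cells exposed to compound for four days; 0% = vehicle DMSO and 100% = killing by high DMSO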
[8] = growth inhibition, single agents and combos, LFS_MB_2R, cell-based, cisplatin combos, synergistic combos for chromothripsis tumors (AID 1671457); settings: LFS_MB_2R medulloblastoma cells, stronger effect = higher value;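 further: cells exposed to compound for four days before readout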
[9] = UWB1.289_BRCA1 ovarian cancer growth, cell-based, BGB or cisplatin combinations (AID 1671459); settings: UWB1.289 BRCA1 ovarian carcinoma, drug combinations, stronger effect = higher value
[10] = drug combination toxicity in non-malignant astrocytes – cell-based, BGB or cisplatin IC20 combos, cytotoxicity control for chromothriptic childhood tumor combination screen (AID 1671460); settings: Human astrocytes, viability inhibition, drug combinations, at 0.5 µM, stronger effect = higher value;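 further: cells exposed to compounds for 96 hours before viability readout; 0% = vehicle and 100% = killing control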
[11] = CRL1545 cell growth, single agent and combined, cisplatin and BGB IC20 combos (AID 1671464); settings: CRL1545 osteosarcoma cells, stronger effect = higher value;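 further: cells exposed to compound for 96 hours before readout; 0% = vehicle DMSO and 100% = high DMSO killing control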
[12] = measured here: combination with cisplatin, at 0.5 µM
[13] = measured here: combination with cisplatin, at 5 µM

Cc1ccc(O)c(C(CCN(C(C)C)C(C)C)c2ccccc2)c1 (stereo unspecified)
parasite load remaining [1]: 53.2% (inactive)
viability [1]: 96.6%
z-score [2]: -0.5 (inactive)

Clc1ccc(C(c2ccc(Cl)cc2)n2cc[n+](CC(OCc3ccc(Cl)cc3Cl)c3ccc(Cl)cc3Cl)c2)cc1 (stereo unspecified)
outcome [3]: inactive

Nc1ncnc2c1c(-c1cnc3[nH]ccc3c1)nn2C1CCCC1
inhibition ([4]; at 0.5 µM): -19.1% (inactive)
inhibition ([4]; measured here: combination with BGB IC40, at 0.05 µM): -13.7%
inhibition [4, 12]: -26.5%
inhibition [4, 13]: 69.1%
inhibition ([5]; at 0.5 µM): 25.4% (inactive)
inhibition ([5]; measured here: combination with BGB at IC20, at 0.5 µM): 3.06%
inhibition ([5]; measured here: combination with cisplatin at IC20, at 0.5 µM): 36.8%
inhibition ([6]; at 0.5 µM): 28.9% (inactive)
inhibition ([6]; measured here: combo with BGB at IC20, at 0.5 µM): 13%
inhibition ([6]; measured here: combo with cisplatin at IC20, at 0.5 µM): 41.5%
inhibition ([7]; at 0.5 µM): 28.7% (inactive)
inhibition ([7]; measured here: inhibition with BGB combination, at 0.05 µM): -4.92%
inhibition ([7]; measured here: inhibition with cisplatin combination, at 0.05 µM): -7.06%
inhibition ([8]; at 0.5 µM): -21.4% (inactive)
inhibition [8, 12]: -27.2%
inhibition [8, 13]: 59%
inhibition ([9]; BGB combination, concentration series, at 5 µM): 98.9%
inhibition ([9]; at 0.5 µM): 22.9% (inactive)
inhibition ([9]; cisplatin combination, concentration series, at 5 µM): 106%
inhibition [10]: 53.4% (inactive)
inhibition ([10]; measured here: combo with BGB IC20): 55.9%
inhibition ([10]; measured here: combo with cisplatin IC20): 46%
inhibition ([11]; at 0.5 µM): -8.52% (inactive)
inhibition ([11]; measured here: with BGB IC20 combination, at 0.5 µM): -19%
inhibition ([11]; measured here: with cisplatin IC20 combination, at 0.5 µM): -4.93%
inhibition ([11]; single agent, at 0.05 µM): -24.4%
inhibition ([11]; single agent, at 5 µM): 98.2%
